A short description of experiment [1]: anti-His antibody binders, primary screen, artefact control for SMM control protein annotation, biochemical, small-molecule microarray, 635 nm fluorescence (AID 1128).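 Note: score merges feature fluorescence with signal-to-noise for each printed compound spot.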 As to conditions: anti-His Alexa647 antibody binding, higher = more signal.
Experiment [2] has as its system Human papillomavirus type 1a E7 protein (residues 1-88). As to the kind of experiment: HPV1a E7 small-molecule binders, primary screen, biochemical, small-molecule microarray, residues 1-88, 635 nm (AID 1129). As to conditions: small-molecule microarray binding, fluorescence 635 nm; higher = more signal.
The target in experiment [3] is Focal adhesion kinase 1 (Homo sapiens) (UniProt Q05397). The experiment in a line: small-molecule microarray binders of FAK, primary screen, biochemical, 635/667 nm fluorescence, BSA, DTT (AID 1130).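 Note: composite of spot emission at 667 nm and signal to noise over triplicate slides.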 As to conditions: PTK2 binding, 635 nm fluorescence, higher = more signal.
Experiment [4] has as its system Fibrinogen (Alexa647-labelled). As to the kind of experiment: fibrinogen binders on compound microarrays, profiling panel, artefact control for SMM control-protein annotation, biochemical, small-molecule microarray, 635/667 nm fluorescence (AID 1131).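 Note: z-score merges 667 nm fluorescence with per-spot signal-to-noise over triplicate slides.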 As to conditions: fibrinogen-A647 binding fluorescence, higher = more signal.
In experiment [5] the target is Follistatin (Homo sapiens) (UniProt P19883). As to the kind of experiment: follistatin binders on small-molecule microarrays, primary screen, biochemical, small-molecule microarray, 635/667 nm fluorescence (AID 1132). As to conditions: FST binding, 635 nm fluorescence, higher = more signal.
For experiment [6], the target named is Fibroblast growth factor 2 (Homo sapiens) (UniProt P09038). The experiment in a line: FGF2 binders on small-molecule microarrays, primary screen, biochemical, small-molecule microarray, 635/667 nm fluorescence (AID 1133). As to conditions: small-molecule microarray binding, FGF2, fluorescence 635/667; higher = more signal.
A short description of experiment [7]: mitochondrial membrane potential change in A549 cells, profiling panel, cell-based, JC-1 fluorescence, basal, 24 h, 100 nL (AID 1138).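 Note: A549 lung adenocarcinoma cells under basal conditions with no added stimulus; test concentration not given here.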 As to conditions: higher = more signal.
The test system of another experiment is Lefty1. As to the kind of experiment: Lefty1 binders on small-molecule microarrays, primary screen, biochemical, small-molecule microarray, 635/667 nm fluorescence (AID 1139). As to conditions: small-molecule microarray binding, fluorescence 635/667; higher = more signal.
The subject of experiment [8] is wheat germ agglutinin (Triticum aestivum), Alexa647-labelled. As to the kind of experiment: wheat germ agglutinin binders on compound microarrays, profiling panel, artefact control for SMM control-protein annotation, biochemical, small-molecule microarray, 635/667 nm fluorescence (AID 1140).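 Note: score merges 667 nm feature emission with signal to noise over triplicate slides.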 As to conditions: WGA-A647 binding, 635 nm fluorescence, higher = more signal.

Experiment [9] has as its target Luciferin 4-monooxygenase (Photinus pyralis) (UniProt P08659). The experiment in a line: firefly luciferase enzyme inhibitors, primary screen, biochemical, luminescence, purified enzyme, 2006 set (AID 1141).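 Note: cell-free assay with purified firefly luciferase at 100 ng per well in PBS; test concentration not given here.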 As to conditions: SteadyGlo luminescence, 30 min, higher = more signal, called active from +8 up or from −8 down.
For experiment [10], the system named is Wnt5a (protein binding on small-molecule microarray). The experiment in a line: Wnt5a binders on small-molecule microarray, primary screen, biophysical, 635/667 nm fluorescence (AID 1142).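 Note: fluorescence read at 667 nm with signal to noise per printed feature.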 As to conditions: 635 nm fluorescence, higher = more signal.
Experiment [11] in a line: cell viability in Huh7 cells, primary screen, cytotoxicity control for HCV replication inhibitor project, CellTiter-Glo luminescence, basal, 48 h (AID 1143).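 Note: Huh7 hepatoma cells carrying a hepatitis C replication reporter with no stimulus; test concentration not given here.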 As to conditions: Huh7 HCV replicon, higher = more signal, called active from +8 up or from −8 down. A general note: ATP-based viability assays read luminescence as a measure of living cells.
Experiment [12] in a line: P. aeruginosa biofilm formation inhibitors, primary screen, PAO1 strain, BacTiter-Glo luminescence, LB-PBS (AID 1144). As to conditions: 12 h, higher = more signal.
Experiment [13] in a line: CREB reporter modulators without forskolin, primary screen, cell-based, PC12, CRE-LacZ reporter, unstimulated (AID 1145). As to conditions: no forskolin, luminescence, 4.5 h, higher = more signal, called active from +8 up or from −8 down.
Experiment [14] can be described thus: CREB reporter modulators under forskolin, primary screen, cell-based, PC12, CRE-LacZ reporter, forskolin-stimulated (AID 1146).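 Note: PC12 cells with 6xCRE LacZ reporter stimulated by forskolin 10 µM; beta-galactosidase reporter signal reflecting CREB driven transcription.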 As to conditions: luminescence, 4.5 h, higher = more signal, called active from +8 up or from −8 down.
Experiment [15] deals with Streptavidin (Streptomyces avidinii) (UniProt P22629). The experiment in a line: streptavidin binders on small-molecule microarray, primary screen, artefact control for SMM compound annotation, biophysical, 635/667 nm fluorescence (AID 1147).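 Note: signal reflects streptavidin binding to arrayed compounds as a control protein.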 As to conditions: streptavidin binding, higher = more signal.
Experiment [16] in a line: small-molecule binders of probe aInhba, primary screen, biochemical, small-molecule microarray, 635/667 nm fluorescence (AID 1148).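 Note: score merges 667nm spot fluorescence with signal-to-noise for antibody binding to printed compounds.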 As to conditions: higher = more signal.
Experiment [17] has as its target Torsin-1A (Homo sapiens) (UniProt O14656). The experiment in a line: torsin A binders from cell lysate, primary screen, small-molecule microarray, wild-type, 635/667 nm (AID 1149). As to conditions: COS7 hTOR1A-WT lysate, 635 nm fluorescence, higher = more signal.
Experiment [18] has the same target. The experiment in a line: small-molecule binders of mutant TOR1A in lysate, primary screen, cell lysate, small-molecule microarray, COS7 lysate, 635/667 nm fluorescence (AID 1150).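 Note: score pools 667 nm emission and signal to noise measuring lysate protein binding.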 As to conditions: COS7 hTOR1A mutant lysate, 635 nm fluorescence, higher = more signal.
In experiment [19] the test system is Sonic hedgehog protein (Shh). As to the kind of experiment: small-molecule binders of Shh protein, primary screen, biochemical, small-molecule microarray, 635/667 nm fluorescence (AID 1151).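 Note: Shh protein binding to compounds spotted on small-molecule microarray slides; score combines spot fluorescence intensity with signal-to-noise across triplicate slides.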 As to conditions: small-molecule microarray binding, 635 nm fluorescence; higher = more signal.

Several values for one entry are separate records, joined by “and”; a condition that tells them apart may be missing. Equal values may be shown once. Activity calls are given as the source filed them. Unless noted, the rule behind the calls is not given here.

Sequence of Streptavidin (Streptomyces avidinii) (P22629 whole entry, looked up): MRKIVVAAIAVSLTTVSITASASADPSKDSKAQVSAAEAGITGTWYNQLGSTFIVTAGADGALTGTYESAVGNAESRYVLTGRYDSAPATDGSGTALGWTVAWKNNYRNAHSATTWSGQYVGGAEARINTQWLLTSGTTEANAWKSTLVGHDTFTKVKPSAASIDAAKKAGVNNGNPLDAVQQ
Sequence of Torsin-1A (Homo sapiens) (O14656 whole entry, looked up): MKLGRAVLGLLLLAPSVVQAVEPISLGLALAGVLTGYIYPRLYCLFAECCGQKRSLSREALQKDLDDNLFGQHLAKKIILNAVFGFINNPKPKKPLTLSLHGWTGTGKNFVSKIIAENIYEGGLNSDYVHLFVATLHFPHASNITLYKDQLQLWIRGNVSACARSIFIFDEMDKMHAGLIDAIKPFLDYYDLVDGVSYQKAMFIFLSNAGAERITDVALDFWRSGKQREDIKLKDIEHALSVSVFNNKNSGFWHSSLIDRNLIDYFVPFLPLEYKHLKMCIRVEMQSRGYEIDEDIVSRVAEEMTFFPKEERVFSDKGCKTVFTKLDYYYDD
Sequence of Fibroblast growth factor 2 (Homo sapiens) (P09038 whole entry, looked up): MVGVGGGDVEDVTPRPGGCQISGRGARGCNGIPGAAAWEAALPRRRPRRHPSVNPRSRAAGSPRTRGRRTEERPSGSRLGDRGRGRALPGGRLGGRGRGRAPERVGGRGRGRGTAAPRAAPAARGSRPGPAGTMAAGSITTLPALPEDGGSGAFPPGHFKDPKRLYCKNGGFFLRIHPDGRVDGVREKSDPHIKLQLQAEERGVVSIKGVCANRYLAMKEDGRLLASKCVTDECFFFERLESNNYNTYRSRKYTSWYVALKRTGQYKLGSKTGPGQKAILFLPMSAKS
Sequence of Focal adhesion kinase 1 (Homo sapiens) (Q05397 whole entry, looked up): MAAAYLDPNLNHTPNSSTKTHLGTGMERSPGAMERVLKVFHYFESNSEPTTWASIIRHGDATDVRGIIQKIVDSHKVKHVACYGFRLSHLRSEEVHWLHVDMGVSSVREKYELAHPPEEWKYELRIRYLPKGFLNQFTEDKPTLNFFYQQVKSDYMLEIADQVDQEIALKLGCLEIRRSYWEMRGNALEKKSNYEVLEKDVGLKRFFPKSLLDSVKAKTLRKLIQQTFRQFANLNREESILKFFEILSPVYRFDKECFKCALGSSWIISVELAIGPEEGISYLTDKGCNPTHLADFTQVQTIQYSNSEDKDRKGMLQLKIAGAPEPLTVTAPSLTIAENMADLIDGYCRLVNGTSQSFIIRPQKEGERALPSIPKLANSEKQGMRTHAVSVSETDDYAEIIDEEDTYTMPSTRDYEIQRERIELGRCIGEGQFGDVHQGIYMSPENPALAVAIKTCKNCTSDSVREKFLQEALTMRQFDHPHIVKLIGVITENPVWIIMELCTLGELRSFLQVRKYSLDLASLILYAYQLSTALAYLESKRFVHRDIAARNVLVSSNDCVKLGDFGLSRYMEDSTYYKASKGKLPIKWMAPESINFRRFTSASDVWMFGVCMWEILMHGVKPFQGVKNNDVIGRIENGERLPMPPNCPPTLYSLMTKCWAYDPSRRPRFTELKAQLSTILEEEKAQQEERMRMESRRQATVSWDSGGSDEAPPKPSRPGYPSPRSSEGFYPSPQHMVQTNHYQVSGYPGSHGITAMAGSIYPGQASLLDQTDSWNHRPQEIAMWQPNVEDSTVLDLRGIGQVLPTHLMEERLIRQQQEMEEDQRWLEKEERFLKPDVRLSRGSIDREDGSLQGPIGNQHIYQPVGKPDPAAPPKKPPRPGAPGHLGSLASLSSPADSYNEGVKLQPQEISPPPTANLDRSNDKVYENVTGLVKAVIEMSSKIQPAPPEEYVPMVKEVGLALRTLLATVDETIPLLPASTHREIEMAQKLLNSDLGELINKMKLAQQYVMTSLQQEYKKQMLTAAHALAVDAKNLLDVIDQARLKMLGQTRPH
Sequence of Luciferin 4-monooxygenase (Photinus pyralis) (P08659 whole entry, looked up): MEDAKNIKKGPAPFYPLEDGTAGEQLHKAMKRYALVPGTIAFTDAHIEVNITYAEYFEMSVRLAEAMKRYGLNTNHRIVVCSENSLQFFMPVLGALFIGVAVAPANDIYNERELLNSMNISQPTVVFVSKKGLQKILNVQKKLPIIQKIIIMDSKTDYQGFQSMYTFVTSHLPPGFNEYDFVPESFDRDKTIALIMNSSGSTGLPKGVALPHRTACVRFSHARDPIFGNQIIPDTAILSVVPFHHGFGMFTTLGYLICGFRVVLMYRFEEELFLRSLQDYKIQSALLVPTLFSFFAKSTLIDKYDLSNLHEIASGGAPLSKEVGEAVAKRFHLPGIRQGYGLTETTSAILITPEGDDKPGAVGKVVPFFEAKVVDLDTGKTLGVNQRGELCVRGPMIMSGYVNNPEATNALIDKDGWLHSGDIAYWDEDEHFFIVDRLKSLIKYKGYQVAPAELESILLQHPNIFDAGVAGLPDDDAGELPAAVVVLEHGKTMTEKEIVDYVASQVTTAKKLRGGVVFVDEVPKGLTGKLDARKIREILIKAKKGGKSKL
Sequence of Follistatin (Homo sapiens) (P19883 whole entry, looked up): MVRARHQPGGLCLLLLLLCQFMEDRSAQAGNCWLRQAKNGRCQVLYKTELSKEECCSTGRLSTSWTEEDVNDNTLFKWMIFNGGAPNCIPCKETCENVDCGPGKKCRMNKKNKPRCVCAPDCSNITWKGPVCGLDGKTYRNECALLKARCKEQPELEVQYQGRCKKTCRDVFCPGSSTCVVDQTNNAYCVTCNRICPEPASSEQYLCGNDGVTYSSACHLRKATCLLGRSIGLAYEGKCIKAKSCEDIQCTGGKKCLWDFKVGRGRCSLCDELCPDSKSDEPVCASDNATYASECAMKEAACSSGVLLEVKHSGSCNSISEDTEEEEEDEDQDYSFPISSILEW

Consider `COC(=O)C1=C(C)N(Cc2ccccc2)C2=C(C(C)=O)[C@H](c3ccccc3)[C@@](O)(C(=O)OC)C(=O)N2[C@@H]1c1ccccc1`, for which the composite z-score in [1] was 0.313 and -0.605; in experiment [2] it was 1.06 and -0.558; in experiment [3], 0.113 and -0.651; in experiment [4], 0.963 and 0.0691; in [5] it was 0.764 and -0.238; in [6], 0.745 and 0.282. Further, the composite z-score in the experiment on Lefty1 was 0.638 and -0.0574; in experiment [8] it was 0.493 and -0.348; in [10], 0.142 and -0.0685; in experiment [15], 0.499 and -0.212; in [16], 0.105 and -0.171; with Torsin-1A (Homo sapiens) [17] it was 0.576 and -0.313. Also, the composite z-score with Torsin-1A (Homo sapiens) [18] is 0.9 and -0.211; in experiment [19] it was 0.686 and 0.16. Also, the z-score in [7] is 3.76 and 1.44; in experiment [9], -1.12 (inactive) and -2.89 (inactive); in experiment [11], -0.912 (inactive) and -3.17 (inactive); in experiment [12], -1.5 (inactive); in [13] it was 1.1 (inactive) and 0.916 (inactive); in experiment [14], -0.213 (inactive) and -0.284 (inactive).

As for `C=CCN(Cc1ccccc1)C(=O)C(c1cccs1)N(C(=O)/C=C\C(=O)O)c1c(Cl)cccc1CO` (stereo not given), the composite z-score was -0.815 and -1.36 in experiment [1]; -0.562 and -1.54 in experiment [2]; -0.675 and -0.0599 in experiment [3]; -2.79 and -3.53 in experiment [4]; -1.74 and -2.71 in experiment [5]; -2.4 and -1.88 in experiment [6]. Further, the composite z-score in the experiment on Lefty1 is -1.51 and -1.93; in [8], -0.482 and -1.57; in experiment [10], -0.835 and -0.796; in experiment [15] it was -1.7 and -1.08; in experiment [16], -0.154 and -0.176; with Torsin-1A (Homo sapiens) [17], -2.82 and -2.49. The composite z-score was 0.702 and -1.72 with Torsin-1A (Homo sapiens) [18]; -0.877 and -0.78 in experiment [19]. Besides, the z-score in experiment [7] is -0.321 and -0.229; in experiment [9], 1.02 (inactive) and 0.077 (inactive); in [11], -0.109 (inactive) and 0.446 (inactive); in experiment [12], -1.78 (inactive) and 0.911 (inactive); in experiment [13] it was -1.44 (inactive) and 0.191 (inactive); in [14], -0.418 (inactive) and -0.107 (inactive).

Take `C=CCN(CCCC)C(=O)C1N(c2ccc(CCO)cc2)C(=O)C2C(C(=O)O)C3C=CC21O3` (stereo not given): the composite z-score in experiment [1] was -1.5 and -1.42; in [2] it was -1.48 and -1.18; in experiment [3] it was -1.03 and 0.339; in [4] it was -1.01 and -2.98; in experiment [5], -0.852 and -2.67; in experiment [6], -0.893 and -2.56. For the same molecule, the composite z-score with Lefty1 was -1.39 and -3.01; in experiment [8], 0.0666 and -1.56; in experiment [10] it was -0.612 and -0.135; in experiment [15] it was -1.29 and -2.12; in experiment [16], -0.389 and -0.409; in the experiment with Torsin-1A (Homo sapiens) [17], -2.4 and -3.13. The composite z-score was -1.86 and -3.82 with Torsin-1A (Homo sapiens) [18]; -1.43 and -2.14 in experiment [19]. The z-score in experiment [7] is -0.898 and -0.353; in experiment [9], 1.5 (inactive) and -1.51 (inactive); in experiment [11], -0.544 (inactive) and -0.336 (inactive); in experiment [12], -0.353 (inactive) and -1.38 (inactive); in experiment [13], -0.224 (inactive) and 0.0524 (inactive); in [14], -0.153 (inactive) and 0.323 (inactive).
